Structures are written as SMILES. In all, about 320,000 compounds went through this assay and about 22,000 (6.9%) were called active. Not shown: some 27% with an inconclusive outcome. This excerpt belongs to a sample that is enriched for actives. A number with no mark means an inactive call. Calls follow the shape of the dose curve; as a rule, active = well fitted inhibition curve with a large enough effect; inconclusive = small, poorly fitted or top-dose-only effect, or another doubt; inactive = no such curve, though single readings can be large or run the other way.
% is scaled to controls: 0 for no effect and ±100 for the full control effect; potency is read from the fitted curve at half-maximal effect.

A short description of this experiment: Primary qHTS for delayed death inhibitors of the malarial parasite plastid, 96 hour incubation. To be noted: P. falciparum luciferase reporter growth; series mostly up to 28.7 µM; activity change, negative = inhibition: at the top concentration. The gist of the method:
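P. falciparum expressing integrated firefly luciferase grown in erythrocytes (2% hematocrit, 0.05% parasitemia final) with compounds for 96 hours at 37 C, 5% CO2. Growth inhibition read as loss of luminescence after adding luciferase detection reagent.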
In the case of `c1nnc2c3c4c(sc3ncn12)CCC4`, the “activity change, negative = inhibition” value is -4.03%. The same measure, in the same setting: under `Cc1ccc(S(=O)(=O)N2CCOCC2)cc1NC(=O)CSc1nnc(N)s1` stands -4.94%. Regarding `CCOc1ccccc1NC(=O)Cn1ncc2ccc([N+](=O)[O-])cc21`, the “activity change, negative = inhibition” value is 0.0479%.

Take `COc1ccc(CC(=O)Nc2cc(S(=O)(=O)N3CCCCC3)ccc2N2CCN(C)CC2)cc1`: the Potency was 6.57 µM (active).

For the molecule `COCCNC(=O)C(OC(=O)c1cccs1)c1ccc(F)cc1` (configuration not stated), the Potency is 13.1 µM (active). As to `CCOC(=O)c1ccc(NC(=O)c2nc[nH]c2C(=O)N[C@@H](CCCCNC(=O)OC(C)(C)C)C(=O)OC(C)(C)C)cc1`, the Potency was 5.86 µM (active). In the case of `CC(=O)N1CC(=O)N(CC(=O)Nc2ccc(Br)cc2)C1=S`, the “activity change, negative = inhibition” value was 71.4%. The same measure, in the same setting: then `CCCc1cc(=O)oc2c(C)c(OCC(=O)Nc3ccccn3)ccc12`, with -40.6%; and `CCOC(=O)CN/C=C(\C#N)c1ccc(F)cc1`, with 10.4%. Same read-out and setting: under `COCCNc1ccc(-c2n[nH]c(=O)c3ccccc23)cc1[N+](=O)[O-]` stands 28.5%; under `CC1CCN(CCC(=O)Nc2ccccc2)CC1`, -26.8%. For `COc1ccccc1C(=O)NCc1nnc(SC(C)C(=O)Nc2nccs2)n1C` (configuration not stated), the “activity change, negative = inhibition” value is -13.3%. On the same count and under the same terms, under `Cc1ccc(OCC(=O)Nc2nnc(-c3ccco3)s2)cc1` stands 12.4%; under `Cc1cc(-c2ccc(S(=O)(=O)N3CCc4ccccc4C3)s2)on1`, 40.7%. For the molecule `Cc1cc(OCCCC(=O)NCCN2C(=O)S/C(=C\c3cccnc3)C2=O)ccc1Cl`, the Potency is 11.7 µM (active).

Consider `CC(C)n1c(COc2ccccc2)nc2ccccc21`, for which the “activity change, negative = inhibition” value is 30.5%. The same measure, in the same setting: then `CCCC1C(=O)N2C(N(C)C)=Nc3ccc(C)cc3N2C1=O` (configuration not stated), with 12.4%.

As for `O=C(Nc1cccc(Cl)c1N1CCOCC1)c1cccnc1`, the Potency is 9.28 µM (active).

As for `O=C(c1cc2nc(-c3ccccc3)cc(-c3ccccc3)n2n1)N1CCC2(CC1)OCCO2`, the “activity change, negative = inhibition” value was -23.6%. Turning to `O=C(OCc1ccc([N+](=O)[O-])cc1)C1CC(=O)N(Cc2ccccc2Cl)C1` (configuration not stated), the “activity change, negative = inhibition” value is 58.7%. Take `COc1ccc(C2CC(c3ccc([N+](=O)[O-])cc3)=NN2C(C)=O)cc1` (configuration not stated): the “activity change, negative = inhibition” value is -93.3%. The same measure, in the same setting: then `CS(=O)(=O)N1CCc2nc(-c3ccccc3)sc2C1`, with 243%. Still for that read-out and setting: then `O=C(Nc1ccccc1N1CCOCC1)c1ccncc1`, with 0.269%; and `Cc1cc(S(=O)(=O)c2cc3ccc(O)c(C)c3oc2=O)ccc1F`, with 4.07%; and `COc1cc2nc(Cl)nc(NCCO)c2cc1OC`, with 1.36%. Turning to `NC(=O)c1sc2nc3c(c(-c4ccccc4)c2c1N)CCC3`, the “activity change, negative = inhibition” value is -25.1%. Turning to `CC(=O)Nc1ccc(S(=O)(=O)NC2Cc3ccccc3C2)cc1`, the “activity change, negative = inhibition” value was 3.82%. As for `Oc1ccc(/C=N/Nc2nc(-c3ccccc3F)nc3ccccc23)c(O)c1`, the Potency is 11.7 µM (active). As for `OC(COc1ccc(Br)cc1)CN1CCCC1` (configuration not stated), the “activity change, negative = inhibition” value was 8.39%. Take `Cc1nnc(SCC(=O)Nc2ccc(S(=O)(=O)Nc3ccc(Cl)nn3)cc2)s1`: the “activity change, negative = inhibition” value was -22.5%. Same read-out and setting: under `O=C(O)C(NS(=O)(=O)c1cccc2nsnc12)c1ccccc1` (configuration not stated) stands 19.4%; under `CCOC(=O)C1CCCN(S(=O)(=O)c2ccc(-n3cnnn3)c(C)c2)C1` (configuration not stated), 4.73%. Consider `Cc1cccc(C(=O)NCc2nnc(SC(C)C(=O)Nc3nnc(C)s3)n2C)c1` (configuration not stated), for which the “activity change, negative = inhibition” value was 137%. Turning to `CCOc1ccc(CN2CCNC(=O)C2CC(=O)NCCCC2CCCC2)cc1` (configuration not stated), the Potency is 13.1 µM (active). In the case of `C#CCOCCOCCOCCNc1nc(N2CCN(C(=O)CCCCCCCCCCNC(=O)Cn3cc(CCCCCN)nn3)CC2)nc(N2CCN(C(=O)CCCCCCCCCCNC(=O)[C@H](CO)n3cc(CCCSC)nn3)CC2)n1`, the Potency is 1.47 µM (active). `O=C(Nc1ccccc1N1CCN(C(=O)c2ccccc2)CC1)c1ccco1`: the “activity change, negative = inhibition” value was -8.23%. The same measure, in the same setting: then `COc1ccc(-c2cn[nH]c2-c2ccc(OC)cc2)cc1`, with 3.34%; and `COc1ccc(Cl)cc1NC(=O)COc1ccc2c(c1)OCO2`, with -14.3%. On the same count and under the same terms, then `COc1cc(C(=O)NNC(=O)CN2C(=O)NC3(CCCC3)C2=O)cc(OC)c1OC`, with -17.8%; and `Cc1nc(C)c(-c2nnc(-c3cccc(S(=O)(=O)N(C)C)c3)o2)cc1C(=O)NN`, with 11.1%. Still for that read-out and setting: then `C=CCn1c(SCc2ccc(Cl)c(Cl)c2)nnc1C(CO)NC(=O)c1ccc(OC)cc1` (configuration not stated), with -6.53%. `CCCc1cc(=O)[nH]c(SCC(=O)c2c(N)n(CC(C)C)c(=O)n(C)c2=O)n1`: the “activity change, negative = inhibition” value is 21.4%. Consider `COc1ccc(S(=O)(=O)N2CCOCC2)c(C)c1C`, for which the “activity change, negative = inhibition” value is 3.7%. On to `Oc1c(Cl)cc(Cl)cc1/C=N/c1ncn[nH]1`, for which the “activity change, negative = inhibition” value was 13.7%.

Consider `CCN(C(=O)CSc1ncnc2c1cnn2-c1ccccc1)C1CCS(=O)(=O)C1` (configuration not stated), for which the “activity change, negative = inhibition” value was 6.57%.

`Cc1ccc(C(=O)N/C(=C/c2cccs2)C(=O)NCC2CCCO2)cc1` (configuration not stated): the “activity change, negative = inhibition” value is 32.8%. For the molecule `CC1=CC(C)(C)N(C(=O)CSc2nnc(-c3ccccc3)o2)c2ccc(C)cc21`, the Potency was 13.1 µM (active). `COc1cc(OC)cc(C(=O)NCCSCc2ccc(Cl)cc2)c1`: the “activity change, negative = inhibition” value was 15.3%. On the same count and under the same terms, then `CCOc1cc(/C=N/NC(=O)c2cccc(S(=O)(=O)N3CCOCC3)c2)ccc1OCC(=O)N(C)C`, with 3.33%.

For `COc1cccc(N2C(=O)CC(N3CCc4ccccc4C3)C2=O)c1` (configuration not stated), the “activity change, negative = inhibition” value was 23.1%.

As to `Nc1ccc(C(=O)Nc2ccccc2N)cc1`, the “activity change, negative = inhibition” value was 1.66%. In the case of `CCOc1cc(N2CCOCC2)c(OCC)cc1NC(=O)COc1cccc2cccnc12`, the Potency was 9.28 µM (active).

Values taken from PubChem BioAssay AID504834 (National Center for Advancing Translational Sciences (NCATS), 2011).
